Screens (PubChem BioAssay)
ADAM10 inh = inhibitors of human ADAM10. inhibition, % at 7 µM. AID 720582. O14672. 0.62% of 370,000 active. recombinant ADAM10, EDANS/DABCYL FRET peptide cleavage, 3 h;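 active = inhibition above a per-campaign cutoff equal to the mean of compounds falling between control-based bounds plus 3 SD, cut at about 20% in these data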;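 note: 0% = DMSO wells while the 100% control is not disclosed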
Target sequence (O14672 214-748 limits assumed): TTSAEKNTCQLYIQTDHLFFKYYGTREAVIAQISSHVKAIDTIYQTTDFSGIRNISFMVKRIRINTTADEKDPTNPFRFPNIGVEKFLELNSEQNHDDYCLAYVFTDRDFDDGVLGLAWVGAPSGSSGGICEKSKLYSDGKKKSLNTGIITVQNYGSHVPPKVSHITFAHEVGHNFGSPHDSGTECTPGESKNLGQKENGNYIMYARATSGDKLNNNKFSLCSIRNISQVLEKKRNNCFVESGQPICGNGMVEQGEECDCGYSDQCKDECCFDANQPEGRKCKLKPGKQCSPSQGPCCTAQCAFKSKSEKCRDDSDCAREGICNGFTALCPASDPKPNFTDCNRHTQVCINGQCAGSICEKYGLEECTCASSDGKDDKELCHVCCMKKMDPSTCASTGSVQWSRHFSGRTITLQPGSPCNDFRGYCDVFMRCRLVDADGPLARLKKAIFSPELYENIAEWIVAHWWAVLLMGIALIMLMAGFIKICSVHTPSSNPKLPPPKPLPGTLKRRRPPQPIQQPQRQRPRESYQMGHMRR
NR3A LBD binder = modulators (binders) of human NR3A ligand-binding domain; AID 1259313; 2.5% of 340,000 active; Tm shift relative to glycine control, % at 25 µM; NR3A LBD differential scanning fluorimetry, Tm shift; 0% = protein alone, 100% = glycine-bound protein;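 active = melting temperature shift of at least 10% of the positive control shift, at one fixed dose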
proKLK7 act = activators of human kallikrein-7 zymogen; P49862; purified proKLK7, EDANS-DABCYL substrate fluorescence; 100% is mature enzyme control, 0% vehicle; activation, % at 7 µM; 0.9% of 370,000 active; AID 652039;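 active = activation above the mean of all tested compounds plus 3 SD, computed per campaign excluding outliers beyond control limits, cut at about 13% in these data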
AHR activator = human AHR activation; P35869; AHR-responsive luciferase reporter cells, luminescence; activation, % at 5 µM; 2.5% of 320,000 active; in the data active = activation above about 47%;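 note: 0% = vehicle wells and 100% = reference agonist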
rCAG binder = binds r(CAG) RNA repeats; r(CAG) RNA repeat, TO-PRO-1 dye displacement fluorescence; 1.3% of 370,000 active; inhibition, % at 3 µM;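 active = inhibition above the plate cutoff, the mean of all test compounds on that plate plus 3 SD, cut at about 35% in these data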;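 note: 0% = DMSO alone and 100% = 100 µM mitoxantrone as full dye displacement; higher means more dye released from RNA so lower well fluorescence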
ADAM17 inh = inhibitors of human ADAM17 | P78536 | inhibition, % at 6.95 µM | 0.83% of 370,000 active | recombinant ADAM17, EDANS/DABCYL FRET peptide cleavage;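 active = inhibition above the mean of compounds lying between control limits plus 3 SD, set per campaign, cut at about 8.5% in these data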;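 note: 0% = DMSO-only wells as the low control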
Starred values were filed as active, the others as inactive; / = not tested or not shown. The list is not random: actives were taken first. Their share in the collection is about 7%.

SMILES	ADAM10 inh	NR3A LBD binder	proKLK7 act	AHR activator	rCAG binder	ADAM17 inh
Clc1cccc(-c2csc(Nc3cccnc3)n2)c1	5	29*	1	41	6	0
O=[N+]([O-])c1ccccc1S(=O)(=O)Nc1nc2ccccc2s1	-4	-14	1	8	10	-5
Cc1cccc2cc(/C=N/NC(=O)c3ccncc3)c(Cl)nc12	-5	1	0	6	-3	-2
CC(C)C(=O)NC(=S)/C=C1/N(C)c2ccccc2C1(C)C	-5	2	0	0	-5	-6
CCc1ccc(CCNC(=O)OC2CC3CC2[C@H]2CCCCN2[C@H]3C)cc1 (some centres not stated)	-6	/	0	/	-1	-1
O=C(Cc1ccc(S(=O)(=O)N2CCOCC2)s1)Nc1cc(C(F)(F)F)cc(C(F)(F)F)c1	12	17*	0	1	4	6
CN1C(=O)/C(=C\c2cccc(OCc3ccccc3)c2)SC1=S	0	0	0	/	2	-2
COc1ccc(NC(=S)NC(=O)c2ccccc2Cl)cc1	4	0	0	-8	3	3
CCOc1ccccc1OCC(=O)Nc1cccc(S(=O)(=O)N2CCCCCC2)c1	13	-5	0	-1	2	0
O=C(O)c1ccc(-c2sc(Nc3ccccc3)n[n+]2-c2ccccc2)cc1	8	1	1	43	10	-6
COc1ccc(-c2csc(NC(=S)NC(=O)c3cc4ccccc4o3)n2)cc1Br	-4	3	-1	-1	5	-2
CN(C)S(=O)(=O)N1C(=O)c2ccccc2C1=O	-3	4	0	7	1	4
CC(C)=C1C(=O)NN(c2cccc(Cl)c2)C1=O	3	-1	0	3	25	-1
CSc1ccc(/C=C/C(=O)Nc2ccccc2)cc1	-20	21*	-2	-5	1	-4
COc1ccc(CNC(=O)NC2CCCCC2)cc1	6	1	0	3	-2	2
Nc1ccc(C(=O)Nc2ccc3nc(-c4cccnc4)[nH]c3c2)cc1	-10	13*	0	3	2	-5
C=C(C)COc1ccc(-c2ncncc2Oc2ccc(OC)cc2)c(O)c1	4	21*	0	14	-1	-3
Nc1ccc2c(c1)Cc1cc(Cl)c(Cl)cc1-2	-11	15*	0	/	8	1
O=C(NC1CC1)C1=C[C@H](c2c[nH]c3ccccc23)C[C@H](OCCCCO)O1	-13	3	0	72*	0	-6
Cc1ccc2[nH]c(=O)c(CN(C(=O)c3cccs3)c3ccccc3)cc2c1	-7	-5	0	17	-2	-1
Brc1ccc(Oc2nsnc2N2CCOCC2)cc1	11	1	0	56*	-2	-1
COc1cc(/C=C2\SC(=Nc3ccccc3)NC2=O)cc(Cl)c1O	4	12*	-1	19	-12	2
COc1cc(C)c(CNc2cc(C)cc(C)c2)cc1C	0	20*	0	7	-5	1
O=S1(=O)N[C@@H](Cc2ccccc2)COc2cccc(N3CCCCC3)c21	-2	/	0	/	1	2
COC(=O)C1=C(C)N(C)C(C)=C(C(=O)OC)C1c1ccsc1	10	12*	1	2	-5	0
SMILES	ADAM10 inh	NR3A LBD binder	proKLK7 act	AHR activator	rCAG binder	ADAM17 inh
CCOC(=O)/C(=C\C=C1/Sc2ccccc2N1CC)C(C)=O	9	-4	0	53*	-53	7
CN1CCN(C(=S)Nc2ccc(Cl)c(Cl)c2)CC1	2	13*	0	2	-2	3
Cc1noc(C)c1COc1ccc(C(=O)OCC(=O)c2ccc3c(c2)OCCO3)cc1	-9	11*	-1	2	7	-3
O=C(O)CSc1nc2ccc(C(=O)c3ccccc3)cc2[nH]1	1	4	0	/	0	-3
Cc1cc(C)cc(NC(=O)Nc2ccc3c(c2)N(C)C(=O)CS3)c1	-8	4	0	71*	14	1
O=C1C=C(OCCF)CC(c2cccc([N+](=O)[O-])c2)O1 (configuration not stated)	-5	/	0	/	3	-1
CCCSc1nnc(CSc2nc3nc(C)cc(C)n3n2)o1	2	-1	0	4	-3	-3
COc1ccccc1N1CC(C(=O)Nc2nnc(SCC(=O)N3CCOCC3)s2)CC1=O (configuration not stated)	-7	2	1	1	4	-3
Cc1ccc(CNCCCn2cnc3c(OCc4ccccc4)ncnc32)o1	-2	-1	0	/	2	4
CCCCCCOc1ccc(NC(=O)CC2C(=O)N(CC)C(=S)N2Cc2ccco2)cc1 (configuration not stated)	18	16*	0	-2	6	5
COc1ccc(/C=N/NC(=O)c2ccoc2C)cc1CN1CCN(c2ccc(F)cc2)CC1	12	4	0	73*	-2	7
O=C1N=C(N2CCOCC2)S/C1=C/c1ccc(-c2ccc(F)cc2)o1	-1	-4	0	82*	9	1
CCNC(=S)N/N=C/c1c(Cl)cccc1Cl	9	-1	0	6	0	3
CCSC1=C(C#N)C(c2cccs2)C(C(=O)OC)=C(C)N1 (configuration not stated)	-10	2	0	2	-2	-8
Cc1ccn2cc(-c3ccc(Br)cc3)nc2c1	-30	-10	0	74*	-2	-11
COc1ccc2[nH]cc(CCNC(=S)NCCc3ccccc3)c2c1	10	26*	1	38	5	1
C=CCN1[C@H](C)[C@H](c2ccccc2)Oc2cc(Br)ccc2S1(=O)=O	-10	/	0	/	5	3
CCCCCCc1cc2cc(C(=O)Nc3ccccc3)c(=O)oc2cc1O	-14	17*	-1	1	1	-9
CCn1c(=S)sc2c(=O)n(CC(=O)Nc3ccccc3C(F)(F)F)c(C)nc21	-1	5	0	2	-4	-2
